Assay results: PubChem BioAssay AID488789 (Broad Institute, 2010)
Potency and affinity values are given separately. Inconclusive results are not listed. The source made the active and inactive calls.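 Rule for the calls: active = samples whose fitted half-maximal inhibition concentration is no more than ten times the top valid dose tested; inconclusive = flat response between -70 and -30, or invalid curve fit; inactive = flat within 30 of zero, potency above limit, or signal rising.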

Biological target: Trypsin (Sus scrofa) (UniProt P00761)
Assay: porcine trypsin inhibitors, dose response, selectivity assay for Rce1 protease inhibitor project, biochemical, quenched peptide fluorescence, cherry-pick (AID 488789);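 note: more negative means stronger trypsin inhibition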
Conditions: quenched peptide cleavage fluorescence; series mostly up to 10 µM; activity change, negative = inhibition: at the top concentration

Sequence of Trypsin (Sus scrofa) (P00761 whole entry, looked up): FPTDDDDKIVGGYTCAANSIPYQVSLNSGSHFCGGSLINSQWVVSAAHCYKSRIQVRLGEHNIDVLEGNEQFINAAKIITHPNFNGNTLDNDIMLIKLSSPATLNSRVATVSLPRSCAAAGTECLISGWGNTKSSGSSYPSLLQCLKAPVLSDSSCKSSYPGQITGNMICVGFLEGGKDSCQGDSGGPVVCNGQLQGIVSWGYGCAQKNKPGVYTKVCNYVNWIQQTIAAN

Activity change, negative = inhibition, inactive:
O=C(CCNC(=O)N1CC(=O)Nc2ccccc21)NCCc1cccc(F)c1 6.18%
C/C(CC1(O)C(=O)Nc2ccccc21)=N\O (configuration not stated) 30.9%
O=c1c(-c2ccccc2)c(O)c2ccccc2n1-c1ccccc1 11.5%
CN1C(=O)/C(=C/c2cccc(Cl)c2)Sc2ccc(C(=O)N3CCOCC3)cc21 12.6%
CN(C)CCCN(C(=O)c1cc(-c2cccs2)nc2ccccc12)c1nc2ccc(F)cc2s1 -3.8%
CCCCOc1ccc(Cc2c(COCC)[nH]c(=S)[nH]c2=O)cc1 5.62%
O=C(NCC1CC1)c1cc(-c2ccccc2)nn1CC1CC(c2cccc([N+](=O)[O-])c2)=NO1 (configuration not stated) 11%
Nc1nnnn1/N=C/c1ccccc1OCc1ccc(Cl)cc1Cl 0.248%
C/C(Cl)=C\Cn1c(O)c(N=NC(N)=S)c2cc(Br)ccc21 4.97%
Cc1ccc(C2(COC(=O)C(C)C)CO2)c(OC(=O)C(C)C)c1 (configuration not stated) 8.63%
CC(C)c1c(C(=O)N/N=C/c2cccc3ccccc23)nnn1-c1nonc1N 21.5%
Cc1nn(CCC(=O)O)c2nc(-c3cccnc3)cc(C(F)(F)F)c12 9.33%
COc1cc(C(=O)OCC(=O)Nc2ccc(SC(F)F)cc2)cc(OC)c1OC 1.57%
CC(=O)NC(Cc1c[nH]c2ccccc12)C(=O)O (configuration not stated) 9.84%
CCn1c(COc2cccc(C)c2)nnc1SCC(=O)NC1CCCC1 11.4%
COc1cc(OC)cc(-c2ncc3ccccn23)c1 -4.15%
O=C(Nc1cc(Cl)cc(Cl)c1)c1coc(=O)c(Br)c1 3.02%
CCc1cc(=O)oc2cc(OCC(=O)N3CCC(C(=O)O)CC3)ccc12 -6.59%
COc1cccc(C(=O)Nc2nnc(SCC(=O)NC3CCCC3)s2)c1 -6.24%
O=C1CN(C(=O)NCC(=O)N2CCCC2)c2ccccc2N1 0.151%
COc1ccc(C2/C=C\CN(C(=O)c3ccc(C)cc3)[C@H](Cc3ccccc3)C(=O)N2Cc2ccc(F)cc2)cc1 (some centres not stated) 6.08%
O=C(O)CCc1ccc(-c2cccs2)n1Cc1ccco1 16.1%
O=C(CCCn1c(=O)[nH]c2ccc(Br)cc2c1=O)NCc1ccc(Cl)cc1 -3.19%
FC(F)(F)c1cc(Oc2ccccc2)ncc1-c1nnc(-c2ccccc2Cl)o1 16%
Clc1ccc(CN2CCc3c([nH]c4ccccc34)C2)cc1Cl -2.35%
Cc1ccc(-c2c(C(=O)N/N=C/c3cccc(Cl)c3)nnn2-c2nonc2N)cc1 3.16%
Cc1ccc(-c2nc(CN3CCCCC3)cc(CN3CCCCC3)c2O)cc1 -10.6%
CCC(C)(C)c1ccc(OCCCC[n+]2cccc(C)c2)c(C(C)(C)CC)c1 15.5%
CC(=O)c1c(C)oc2ccc(NS(=O)(=O)c3ccc(C(=O)O)cc3)cc12 24%
O=C(c1cn(-c2ccccc2)nc1-c1cccs1)N1CCN(c2ccccc2)CC1 27.7%
COc1ccc(C2c3c(ncn(CCN4CCOCC4)c3=N)Oc3ccc4ccccc4c32)cc1 (configuration not stated) 3.44%
O=C1CCCC(O)=C1N=Nc1ccc2ncsc2c1 3.04%
COc1ccc(C2Nc3ccccc3C(=O)N2Cc2ccccc2)cc1COc1ccccn1 (configuration not stated) -12.8%
O=C(Cn1c2ccccc2c(=O)c2ccccc21)Nc1ccccc1F -4.99%
Cc1nc(N2CCOCC2)c2cc(-c3ccccc3)sc2n1 7.9%
Cc1ccc(OCCn2c3ccccc3n3nc(C)c(=O)nc23)cc1 -5.01%

outcome, inactive:
NC(=NCCCCCCN=C(N)/N=C(\N)Nc1ccc(Cl)cc1)/N=C(\N)Nc1ccc(Cl)cc1
